BAZ2B inh: qHTS Assay for Inhibitors of BAZ2B; hit rate 4.4% among 360,000; Potency, µM (titrated, usually from 114 µM), for the others: top-dose activity change, negative = inhibition, hits mostly inhibitors; AlphaScreen BAZ2B-H3K14Ac peptide displacement; AID 504333, 2011; Bromodomain adjacent to zinc finger domain protein 2B (Homo sapiens), Q9UIF8; also: potency is read from the fitted curve at half-maximal effect; % is scaled to controls: 0 for no effect and ±100 for the full control effect; nearly all actives have a fitted effect of over 60% in size
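In this displacement format the biotinylated H3(5-23) peptide acetylated at Lys14 serves as ligand at 50 nM, with BAZ2B at 50 nM in PBS pH 7.4 containing 0.01% Tween-20. Donor and acceptor beads are 10 ug/mL final.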
G9a inh: qHTS Assay for Inhibitors of Histone Lysine Methyltransferase G9a; Histone-lysine N-methyltransferase EHMT2 (Homo sapiens), Q96KQ7; Potency, µM (series often up to 102 µM), without a hit: top-dose activity, negative = inhibition, usual class: inhibitors; AID 504332, 2011; G9a H3K9 monomethylation, AlphaScreen, 2 h; hit rate 8.8% among 350,000; also: potency is read from the fitted curve at half-maximal effect; % is scaled to controls: 0 for no effect and ±100 for the full control effect; nearly all actives have a fitted effect of over 75% in size
Target sequence (Q96KQ7 913-1193 limits assumed): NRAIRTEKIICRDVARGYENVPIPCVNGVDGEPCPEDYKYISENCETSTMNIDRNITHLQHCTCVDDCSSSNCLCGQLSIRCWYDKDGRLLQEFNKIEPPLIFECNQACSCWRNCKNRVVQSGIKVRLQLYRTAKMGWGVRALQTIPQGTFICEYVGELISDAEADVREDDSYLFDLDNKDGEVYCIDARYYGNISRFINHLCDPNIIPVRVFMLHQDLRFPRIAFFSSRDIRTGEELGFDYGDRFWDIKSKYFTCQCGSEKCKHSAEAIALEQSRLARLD
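Readings reflect AlphaScreen signal from monomethyl-H3K9 antibody detection. HMT at 20 nM; substrate b-H3K9 500 nM; cofactor SAM 20 uM; 2 h RT reaction; compounds tested as titrations in qHTS with 15 min preincubation.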
Six1-Eya2 inh: qHTS Assay for Inhibitors of the Six1/Eya2 Interaction | Homeobox protein SIX1 (Homo sapiens) + Protein phosphatase EYA2 (Homo sapiens), … | activity change, % (concentration not given with the values) | hit rate 0.56% among 360,000 | AlphaScreen GST-Six1/His-Eya2 binding, biochemical; active compounds read low | AID 651725, 2012; in the data active = activity change below about -65%; inconclusive = mostly about -30% to -63%; also: % is scaled to controls: 0 for no effect and ±100 for the full control effect
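AlphaScreen luminescence read after one hour at 37 °C in darkness. Pin-transferred compounds met GST-Six1 and His-Eya2 protein (5X stock 250 nM/500 nM) plus glutathione donor and Ni-chelate acceptor beads (5X, 50 ug/mL).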
HP1b chromo inh: HTS for Inhibitors of HP1-beta Chromodomain Interactions with Methylated Histone Tails; Chromobox protein homolog 1 (Homo sapiens), P83916; AlphaScreen HP1-beta / biotin-H3K9me3 peptide binding; Potency, µM (doses to about 114 µM), without a hit: top-dose activity change, negative = inhibition, actives largely listed as inhibitors; hit rate 0.56% among 390,000; AID 540317, 2011; also: potency is read from the fitted curve at half-maximal effect; nearly all actives have a fitted effect of over 70% in size
Target sequence (P83916 whole entry, looked up): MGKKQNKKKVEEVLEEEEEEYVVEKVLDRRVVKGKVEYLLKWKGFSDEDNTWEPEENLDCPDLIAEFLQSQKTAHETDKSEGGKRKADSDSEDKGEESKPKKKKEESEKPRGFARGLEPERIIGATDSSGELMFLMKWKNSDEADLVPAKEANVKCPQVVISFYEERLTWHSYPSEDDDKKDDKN
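Compound inhibition of the preformed complex between 50 nM HP1-beta and 50 nM biotinylated H3K9me3 peptide was read by AlphaScreen. Buffer was PBS pH 7.4 with 0.01% Tween-20. Incubations ran 30 min at room temperature, with 10 ug/mL donor/acceptor beads.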
CtBP-E1A blk: qHTS Assay for Inhibitors of the CtBP/E1A Interaction; hit rate 0.49% among 340,000; activity change, % (test concentration not listed); AlphaScreen GST-E1A/His-CtBP binding, 1536-well; active compounds read low; in the data active = activity change below about -65%; inconclusive = mostly about -30% to -63%; also: % is scaled to controls: 0 for no effect and ±100 for the full control effect
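Steps: dispense buffer (Tris pH 8.0, NaCl 300 mM, TCEP 1 mM, BSA, Tween 20); add 5X protein mix (GST-E1A, His-CtBP, 125 nM each); pin 23 nL compound; 2 h at 37 °C, dark; add 5X beads (50 ug/mL); 1 h; read.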
JMJD2A Tudor inh: qHTS Assay for Inhibitors of JMJD2A-Tudor Domain; Lysine-specific demethylase 4A (Homo sapiens), O75164; AlphaScreen JMJD2A-Tudor / H3K4me3 peptide binding; hit rate 4.4% among 390,000; Potency, µM (titrated, usually from 114 µM), without a hit: top-dose activity change, negative = inhibition, most hits filed as inhibitors; also: potency is read from the fitted curve at half-maximal effect; % is scaled to controls: 0 for no effect and ±100 for the full control effect; nearly all actives have a fitted effect of over 50% in size
Active calls of the source: *; ? = inconclusive; nt = no result given; [ ] = dose if it differs, or a comment. This is a sample that favours compounds with a hit; in the whole collection about 10% have one here. Unless noted, calls follow the shape of the dose curve; as a rule, active = well fitted inhibition curve with a large enough effect; inconclusive = small, poorly fitted or top-dose-only effect; inactive = no such curve, though single readings can be large or run the other way.

SMILES	BAZ2B inh	G9a inh	Six1-Eya2 inh	HP1b chromo inh	CtBP-E1A blk	JMJD2A Tudor inh
CSc1ccc(CC2C(=O)Nc3ccccc32)cc1 (configuration not stated)	-32%	-26%[59 µM]	nt	-13%	nt	-36%
CCOc1ccc(CNC(=O)C2CCCN(c3nc4c(C)cc(C)cc4s3)C2)cc1 (configuration not stated)	-15%	16%[59 µM]	nt	42%	nt	-5%
O=C1N/C(=N\c2ccccn2)SC1Cc1ccc(Cl)cc1 (configuration not stated)	-18%	?	-3	1%	-2	25µM*
O=C(O)CC/C(=N\NC(=O)c1ccncc1)c1ccccc1	-7%	nt	11	12%	5	25µM*
COc1ccc(NC(=O)c2cc(-c3ccccc3F)no2)cc1	3%	5%[59 µM]	nt	49%	nt	-1%
COC(=O)c1sccc1S(=O)(=O)N1CCN(c2cccc(C)c2C)CC1	3%	30%[59 µM]	nt	17%	nt	-8%
CCc1ccc(CNC(=O)C2CCN(S(=O)(=O)N3CC(C)CC(C)C3)CC2)cc1 (configuration not stated)	50µM*	2%	0	26%	0	-10%
CCOc1ccc(NC(=O)/C(C=Nc2ccccc2)=C(\C)O)cc1	-15%	45µM*	-12	-15%	4	?
Cc1ccc(-c2n[nH]c3c2C(c2cccs2)N(c2ccc(Cl)cc2)C3=O)cc1 (configuration not stated)	nt	9%[59 µM]	nt	50%	nt	-13%
CCN(Cc1ccccc1)C(=O)c1c(C)oc2ncn(C)c(=O)c12	7%[57.1 µM]	-12%[59 µM]	nt	19%	nt	-10%
COc1ccc(CNS(=O)(=O)NCc2ccc(OC)c(OC)c2)cc1OC	0%	0%	-16	16%	?	3%
O=C(Nc1ccc(Br)cc1F)c1cc(S(=O)(=O)NC2CCCC2)ccc1F	-1%	14%[59 µM]	nt	37%	nt	-11%
COCCn1c(=O)cnc2cnc(Oc3ccc(OC)cc3)nc21	nt	10%[0.501 µM]	nt	nt	nt	nt
COc1ccc(N(Cc2cccs2)C(=O)c2ccccc2C)cc1	13%	1%[59 µM]	nt	44%	nt	20%
O=C(Cn1nc(C(F)(F)F)c2c1CCCC2)Nc1cccc(Cl)c1	7%	1%[59 µM]	nt	35%	nt	-3%
Cc1cccc(S(=O)(=O)c2c(N)n(/N=C/c3ccccc3)c3nc4ccccc4nc23)c1	3%	43%[59 µM]	5	34%	-10	-17%
CCCOc1ccc(OCCOCCNCc2ccccc2)cc1	?	32µM*	-5	?	-4	18µM*
Cc1ccsc1C(=O)Nc1nnc(-c2ccco2)o1	79µM*	-11%[59 µM]	-22	51%	?	-27%
COc1ccc(-n2ccnc(NCCc3ccc(S(N)(=O)=O)cc3)c2=O)cc1Cl	-28%	-7%[59 µM]	nt	11%	nt	-21%
NNc1nc2cc3c(cc2s1)OCCO3	?	71µM*	2	25%	nt	-3%
CCCOc1ccc(CCc2n[nH]c(=S)n2-c2ccccc2)cc1	-33%	5.6µM*	-23	24%	-1	-24%
COc1ccc2c(C)cc(SCC(=O)Nc3ccc(Cl)cn3)nc2c1	-25%	13µM*	2	-11%	-2	-25%
Cc1ccc(-n2nnnc2SCC(=O)NCCc2ccccc2)cc1C	4%	-3%[59 µM]	nt	34%	nt	6%
Cc1nc(C)c(C(=O)Nc2nc3c(C)cccc3s2)o1	35µM*	14µM*	-15	?	-4	35µM*
COc1ccc(C(=O)Nc2ccc(-c3cn4ccsc4n3)cc2)cc1S(=O)(=O)N1CCOCC1	nt	0%[59 µM]	-77*	17%	-73*	-14%
SMILES	BAZ2B inh	G9a inh	Six1-Eya2 inh	HP1b chromo inh	CtBP-E1A blk	JMJD2A Tudor inh
O=C(Nc1nnc(SCc2cccnc2)s1)C1CC(=O)N(c2ccc(F)cc2)C1 (configuration not stated)	-24%	40µM*	-4	22%	14	-23%
COc1ccc(NC(=O)c2ccco2)cc1NC(=O)COc1cc(C)ccc1C(C)C	-15%	-1%[59 µM]	nt	39%	nt	3%
O=[N+]([O-])c1ccc(NN=Cc2cccc3ccccc23)cc1	nt	nt	1	11%[57 µM]	4	-6%
Nc1ccccc1Nc1c(F)c(F)nc(F)c1Cl	?	13µM*	-21	13%	-17	-33%
Cc1ccc(N2C(=O)C3C4C=CC(CC4)C3C2=O)cc1[N+](=O)[O-] (configuration not stated)	79µM*	-46%[0.501 µM]	-2	32%	nt	-1%
CCOc1ccccc1NC(=O)COC(=O)CN(C)S(=O)(=O)c1ccc(C)cc1	-21%	-4%[59 µM]	-2	7%	7	89µM*
Cc1ccc(Cn2c(=S)[nH]c3ccc(N4CCOCC4)cc3c2=O)o1	?	?	-20	?	2	22µM*
COC(=O)c1[nH]c2cc(C)ccc2c1NC(=O)CN1CCCc2ccccc21	45µM*	?	-13	12%	-6	?
CCC(C)n1c(OC)nc2c1c(=O)n(C)c(=O)n2C (configuration not stated)	-3%	-15%	-1	-14%	2	11µM*
Cc1ccc(CCNC(=O)CCCn2c(=O)c3ccccc3n(Cc3ccccc3C#N)c2=O)cc1	0%	3%[59 µM]	nt	21%	nt	0%
COc1ccc(CCn2nnnc2CN2CCN(C(=O)c3ccco3)CC2)cc1OC	5%	-7%[0.501 µM]	2	30%	5	-3%
COCCNC(=O)C1(C(F)(F)F)C/C(=C\CCO)CCCO1 (configuration not stated)	nt	nt	nt	22%	nt	-10%
CCn1cnc2cc(NCc3ccc(OC)cc3)ccc21	?	8.9µM*	-9	2%	-4	-35%
CCN(c1cccc(C)c1)S(=O)(=O)c1cc2c(cc1C)n(C)c(=O)c(=O)n2C	-2%	2%[59 µM]	nt	21%	nt	-5%
O=[N+]([O-])c1ccccc1-c1ccc(/C=N/n2cnnc2)o1	-6%	-1%	-6	-3%	-7	-29%
